The source of these data is PubChem BioAssay (NCATS).

Assay [1] has as its target Voltage-gated inwardly rectifying potassium channel KCNH2 (Homo sapiens) (UniProt Q12809). In words: qHTS Assay for Small Molecule Inhibitors of the Human hERG Channel Activity (AID 588834).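 Note: lower thallium flux fluorescence means stronger hERG block; nearly all actives have a fitted effect of over 50% in size.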 Note: potency is the fitted concentration of half-maximal effect. The method in brief:
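Thallium serves as surrogate for K+ influx through BacMam-delivered hERG in U2OS cells. Compounds are added for about 10 minutes after dye loading; stimulation buffer then starts flux, monitored kinetically on FDSS.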
A general note: qHTS replaces the single test concentration by a dilution series.

In assay [2] the target is Luciferin 4-monooxygenase (Photinus pyralis) (UniProt P08659). The assay is described as follows: Biochemical firefly luciferase enzyme assay for NPC (AID 624030). Note: nearly all actives have a fitted effect of over 70% in size. Note: potency is the fitted concentration of half-maximal effect. The method in brief:
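Counter-screen for direct inhibition of the luciferase enzyme by approved-drug library compounds, run at 10 nM enzyme in 50 mM Tris acetate (final). Luminescence was read within 5 min of enzyme-buffer addition and normalized to PTC124 versus DMSO (0%).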

Assay [3] in a line: S16 Schwann cell PMP22 intronic element firefly luciferase assay (AID 624032). Note: nearly all actives have a fitted effect of over 30% in size. Note: potency is the fitted concentration of half-maximal effect. The method in brief: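 Rat S16 Schwann cells stably carrying a PMP22 intronic element-driven Fluc reporter were seeded overnight, then exposed to compounds for 24 h at 37 °C. Luminescence was normalized to PTC124 (positive control) and DMSO (0% activity).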
Assay [4] in a line: S16 Schwann cell PMP22 intronic element beta-lactamase assay (AID 624044; calls by dose curve;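 note: 0% = DMSO and -100% = potassium clavulanate positive control; nearly all actives have a fitted effect of over 15% in size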). The conditions noted are these: S16 rat Schwann cells, PMP22 element beta-lactamase FRET, 24 h; ratio activity, negative = inhibition: at 38.3 µM (top of the series) unless noted. The essentials: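 Beta-lactamase reporter under a PMP22 intronic regulatory element in stable S16 rat Schwann cells; 24 h compound exposure. 460 nm blue signal normalized between DMSO (0%) and potassium clavulanate, with 535 nm FRET tracking viability; curves classed by r2 and response.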

Assay [5] can be described thus: S16 Schwann cell viability assay (CellTiter-Glo assay) (AID 624031). Note: nearly all actives have a fitted effect of over 70% in size. Note: potency is the fitted concentration of half-maximal effect. The essentials:
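Native S16 rat Schwann cells, 500-750 cells/well in DMEM with 10% FBS, dosed with compound after overnight culture and incubated 24h at 37 degree Celsius/5% CO2. Viability by CellTiter-Glo luminescence; % activity normalized to no-cell wells and DMSO-treated cells.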
For orientation: Cellular ATP, detected with luciferase, serves as a proxy for viable cell number.

Assay [6] in a line: qHTS assay for small molecule activators of the p53 signaling pathway (AID 651743; active = well fitted activation curve with a large enough effect in the signal ratio, not every such curve was filed as active; the % refers to the signal ratio; note: % of control where 0% means no effect). The conditions noted are these: HCT-116 p53RE-bla, beta-lactamase FRET ratio, 16 h; activation: active compounds read high. The essentials:
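Here HCT-116 cells with an integrated p53-responsive beta-lactamase gene were incubated with compounds (16 hours, 37 C) after a 5-hour plating period; beta-lactamase activity was detected as fluorescence intensity via B/G FRET substrate.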

The nature of assay [7]: qHTS assay for small molecule activators of the nuclear factor-kappa B (NF-kB) signaling pathway (AID 651749; active = well fitted activation curve with a large enough effect in the signal ratio; the % refers to the signal ratio; note: % of control where 0% means no effect). The conditions noted are these: NF-kB-bla ME-180 cells, beta-lactamase FRET ratio, 16 h; active compounds read high. The essentials:
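Beta-lactamase reporter expression, controlled by NF-kB response elements in ME-180 cells, was quantified fluorometrically via FRET disruption; cells at 2,000/well had been incubated with 23 nL test compound for 16 hr.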

Assay [8] in a line: qHTS assay for small molecule disruptors of the mitochondrial membrane potential - 1 hr assay (AID 651754; calls by dose curve; note: % is set by controls: 0 for no effect and ±100 for the full control effect; nearly all actives have a fitted effect of over 35% in size). The method in brief: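 Read-out: dye fluorescence at 490 nm ex/535 nm em (monomers) and 540 nm ex/590 nm em (aggregates) in HepG2 cells. Compound exposure 1 hr at 37C, followed by 30 min dye loading.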
Assay [9] can be described thus: qHTS assay for small molecule disruptors of the mitochondrial membrane potential - 5 hr assay (AID 651755; calls by dose curve; note: % is set by controls: 0 for no effect and ±100 for the full control effect; nearly all actives have a fitted effect of over 40% in size). The method in brief:
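Seed HepG2 overnight, add compound, incubate 5 hr at 37C and 5% CO2, stain 30 min with Mito-MPS, then measure monomer (490/535 nm) and aggregate (540/590 nm) fluorescence.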

Assay [10] concerns the target Tumor necrosis factor (Homo sapiens) (UniProt P01375). In words: qHTS assay to identify small molecules that stimulate Tumor Necrosis Factor-alpha (TNF-alpha) secretion (AID 651757; active = well fitted curve in the direction sought with a large enough effect in the signal ratio; the % refers to the signal ratio; note: potency is the fitted concentration of half-maximal effect). The method in brief: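 THP-1 cells, 3000/well; compound 17 hrs, 37 C; add cryptate/XL665 anti-TNF-alpha antibody pair; 3 hr RT; TR-FRET (HTRF) read of secreted TNF-alpha. Quantitative HTS format.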

Assay [11] deals with Peroxisome proliferator-activated receptor alpha (Homo sapiens) (UniProt Q07869). In words: qHTS assay for small molecule agonists of the peroxisome proliferator-activated receptor alpha (PPARalpha) signaling pathway (AID 651778). Note: % of control where 0% means no effect. The conditions noted are these: PathHunter PPARalpha complementation, chemiluminescence, 6 h; active compounds read high. The method in brief:
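Cells plated at 2,000/well and held overnight at 37 C, 5% CO2, then compound added by pin tool for 6 hr; after PathHunter detection reagent and 60 min at room temperature, chemiluminescence from enzyme complementation was read.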

Assay [12] is described as follows: qHTS assay for small molecule agonists of the antioxidant response element (ARE) signaling pathway (AID 651741; active = well fitted activation curve with a large enough effect in the signal ratio; the % refers to the signal ratio; note: potency is the fitted concentration of half-maximal effect). The essentials:
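Beta-lactamase reporter expression driven by the antioxidant response element in HepG2 cells was detected by fluorescence with LiveBLAzer B/G FRET substrate (2 h, room temperature) following 16 h compound treatment at 37 C.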

Assay [13] can be described thus: qHTS assay to identify small molecules that stimulate interleukin-8 (IL-8) secretion (AID 651758; active = well fitted activation curve with a large enough effect in the signal ratio; the % refers to the signal ratio; note: potency is the fitted concentration of half-maximal effect). The essentials:
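Quantitative HTS in THP-1 monocytic cells at 2000 cells per well, with 16 hrs compound incubation at 37 C. IL-8 in the medium was then quantified by HTRF immunoassay, read after 1-3 hrs at room temperature.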

A short description of assay [14]: qHTS assay for environmental chemicals that activate the Aryl hydrocarbon Receptor (AhR) signaling pathway (AID 651777). Note: % of control where 0% means no effect; nearly all actives have a fitted effect of over 15% in size. The conditions noted are these: 1A2-DRE human hepatoma cells, luciferase, 24 h; activation: active compounds read high. The essentials:
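Human hepatoma 1A2-DRE cells stably carrying a DRE/CYP1A2 promoter–luciferase reporter, 1,200 cells/well, exposed to compound 24 hr at 37 C. Luciferase read by One-Glo luminescence after 30 min at room temperature; increased signal marks AhR activation.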

Values joined by “and” are separate entries in the source; they are usually repeats but may differ in a detail not shown here. Equal entries are not always repeated. A number with no mark means an inactive call. Results filed as inconclusive are left out. Active and inactive are the calls of the source. Unless noted, calls come from the whole dose curve; as a rule, active = well fitted curve in the direction sought with a large enough effect; inconclusive = small, poorly fitted or top-dose-only effect, or another doubt; inactive = no such curve, though single readings can be large; an effect the other way counts as inactive or inconclusive.

Sequence of Peroxisome proliferator-activated receptor alpha (Homo sapiens) (Q07869 whole entry, looked up): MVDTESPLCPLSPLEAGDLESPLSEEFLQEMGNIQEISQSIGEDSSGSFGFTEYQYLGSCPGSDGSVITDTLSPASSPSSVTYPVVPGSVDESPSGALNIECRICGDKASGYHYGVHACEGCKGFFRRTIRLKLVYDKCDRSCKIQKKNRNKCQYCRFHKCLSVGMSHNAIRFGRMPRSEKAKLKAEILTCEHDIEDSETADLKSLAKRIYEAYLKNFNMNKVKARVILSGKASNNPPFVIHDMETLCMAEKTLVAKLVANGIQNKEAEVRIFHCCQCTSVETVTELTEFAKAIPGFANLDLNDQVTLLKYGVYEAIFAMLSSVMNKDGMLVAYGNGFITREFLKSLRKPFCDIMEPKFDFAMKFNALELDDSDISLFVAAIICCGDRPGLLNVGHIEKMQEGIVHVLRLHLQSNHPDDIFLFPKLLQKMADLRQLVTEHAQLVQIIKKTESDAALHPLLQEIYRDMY
Sequence of Tumor necrosis factor (Homo sapiens) (P01375 whole entry, looked up): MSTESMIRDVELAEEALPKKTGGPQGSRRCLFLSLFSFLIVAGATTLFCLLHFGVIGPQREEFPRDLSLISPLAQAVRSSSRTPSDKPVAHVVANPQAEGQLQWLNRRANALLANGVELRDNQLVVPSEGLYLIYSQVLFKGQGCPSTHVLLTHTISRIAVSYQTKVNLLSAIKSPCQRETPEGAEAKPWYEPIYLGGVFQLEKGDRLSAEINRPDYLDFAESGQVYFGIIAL
Sequence of Voltage-gated inwardly rectifying potassium channel KCNH2 (Homo sapiens) (Q12809 whole entry, looked up): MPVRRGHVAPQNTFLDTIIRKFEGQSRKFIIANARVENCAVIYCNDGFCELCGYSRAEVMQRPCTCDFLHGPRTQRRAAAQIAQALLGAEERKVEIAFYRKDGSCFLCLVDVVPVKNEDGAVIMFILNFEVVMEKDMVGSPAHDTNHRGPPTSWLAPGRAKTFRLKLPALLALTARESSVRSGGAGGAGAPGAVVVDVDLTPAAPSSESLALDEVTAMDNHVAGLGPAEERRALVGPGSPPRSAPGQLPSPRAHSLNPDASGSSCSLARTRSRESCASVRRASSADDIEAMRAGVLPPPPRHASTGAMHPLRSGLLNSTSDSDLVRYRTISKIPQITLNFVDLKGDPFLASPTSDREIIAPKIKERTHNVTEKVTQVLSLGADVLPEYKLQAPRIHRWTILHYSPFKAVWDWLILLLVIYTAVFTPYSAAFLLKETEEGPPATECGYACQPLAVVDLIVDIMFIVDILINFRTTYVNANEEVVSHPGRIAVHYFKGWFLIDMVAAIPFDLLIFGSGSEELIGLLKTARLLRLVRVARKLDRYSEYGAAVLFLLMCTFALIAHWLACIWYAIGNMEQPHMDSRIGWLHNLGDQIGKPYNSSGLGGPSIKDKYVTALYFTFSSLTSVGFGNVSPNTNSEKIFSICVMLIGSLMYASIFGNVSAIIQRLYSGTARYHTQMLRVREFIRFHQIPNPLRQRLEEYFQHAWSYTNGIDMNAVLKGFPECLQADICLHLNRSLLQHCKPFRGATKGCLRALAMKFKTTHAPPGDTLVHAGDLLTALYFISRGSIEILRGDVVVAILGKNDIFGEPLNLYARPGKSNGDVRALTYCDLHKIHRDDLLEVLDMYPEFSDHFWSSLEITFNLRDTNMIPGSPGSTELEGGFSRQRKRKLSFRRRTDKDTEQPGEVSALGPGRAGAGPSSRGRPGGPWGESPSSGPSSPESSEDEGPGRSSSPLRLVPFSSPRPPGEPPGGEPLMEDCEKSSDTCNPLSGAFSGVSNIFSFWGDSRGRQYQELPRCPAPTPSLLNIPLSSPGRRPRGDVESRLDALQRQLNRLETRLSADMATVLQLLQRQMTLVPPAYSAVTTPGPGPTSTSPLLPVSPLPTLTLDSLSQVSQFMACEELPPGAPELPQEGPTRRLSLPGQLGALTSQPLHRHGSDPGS
Sequence of Luciferin 4-monooxygenase (Photinus pyralis) (P08659 whole entry, looked up): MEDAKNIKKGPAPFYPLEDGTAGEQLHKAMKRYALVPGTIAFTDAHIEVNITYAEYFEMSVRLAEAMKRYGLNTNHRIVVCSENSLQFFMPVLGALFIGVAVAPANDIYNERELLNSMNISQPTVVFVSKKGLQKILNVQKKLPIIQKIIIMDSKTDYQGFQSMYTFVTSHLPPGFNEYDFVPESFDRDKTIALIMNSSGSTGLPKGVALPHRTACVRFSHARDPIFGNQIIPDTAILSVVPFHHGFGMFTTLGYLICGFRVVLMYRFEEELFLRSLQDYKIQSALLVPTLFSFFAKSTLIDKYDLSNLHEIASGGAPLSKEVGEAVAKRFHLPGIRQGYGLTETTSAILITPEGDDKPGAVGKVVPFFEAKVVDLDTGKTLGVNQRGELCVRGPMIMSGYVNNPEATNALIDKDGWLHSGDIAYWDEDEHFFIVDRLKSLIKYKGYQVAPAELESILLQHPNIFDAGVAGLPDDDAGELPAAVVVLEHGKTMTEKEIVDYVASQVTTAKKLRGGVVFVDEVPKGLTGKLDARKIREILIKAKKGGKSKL

Regarding `CC(C)(Oc1ccc(C2CCCc3ccccc32)cc1)C(=O)O` (configuration not stated), the Potency entry in assay [1], in assay [2] and in assay [3] was “inactive” in each case. Besides, in assay [4], the ratio activity, negative = inhibition was -0.979%.
On to `CC(C)(COP(=O)(O)OP(=O)(O)OC[C@H]1O[C@@H](n2cnc3c(N)ncnc32)[C@H](O)[C@@H]1OP(=O)(O)O)C(O)C(=O)NCCC(=O)NCCS` (some centres not stated), for which the Potency entry in assay [1], in [2] and in assay [5] was “inactive” in each case. In addition, the ratio activity, negative = inhibition in assay [4] was 1.27%.
As for `CCCCC`, the Potency entry in assay [1], in [2], in assay [5], in assay [8], in [9] and in assay [10] was “inactive” throughout. Further, the ratio activity, negative = inhibition in assay [4] is 1.47%. Moreover, the activation in assay [6] is 2.34%; in assay [7], -0.668%. In [11], the max response was -0.71%.
In the case of `CC(CN(C)C)CN1c2ccccc2Sc2ccc(C(F)(F)F)cc21` (configuration not stated), in assay [1], the Potency is 11.2 µM (active). Besides, the Potency entry in assay [2] is “inactive”. Moreover, in assay [4], the ratio activity, negative = inhibition was -9.58%.
With `CN(C)c1ccc(C(=C2C=CC(=[N+](C)C)C=C2)c2c(O)c(S(=O)(=O)[O-])cc3cc(S(=O)(=O)O)ccc23)cc1`, the Potency entry in assay [1] is “inactive”. In addition, the figures for the Potency in [2] and in assay [3] were 14.4 µM (active) and 36.1 µM (active), respectively. Moreover, in assay [4], the ratio activity, negative = inhibition was 1.14%.
For `COc1cc(NCCCC(C)N)c2ncccc2c1` (configuration not stated), the Potency entry in [1] and in assay [2] was “inactive” throughout. The Potency in [3] was 6.42 µM (active).
For `O=C(/C=C/c1cccc(F)c1)NC1CC1`, the Potency entry in assay [1], in assay [2] and in [3] was “inactive” in each case. In addition, in assay [4], the ratio activity, negative = inhibition is 2.97%.
For the molecule `c1ccc2c(c1)OCC(CN1CCCCC1)O2` (configuration not stated), the Potency entry in assay [1], in assay [2] and in assay [3] was “inactive” each time. In addition, the ratio activity, negative = inhibition in assay [4] was 1.83%.
For the molecule `CCN(CC)CCCC(C)Nc1cc(/C=C/c2ccccc2Cl)nc2cc(Cl)ccc12` (configuration not stated), the Potency in assay [1] was 14.1 µM (active). For the same molecule, the Potency result in assay [2] is “inactive”. In addition, the ratio activity, negative = inhibition in [4] was -1.08%.
On the same counts, the results for `CCCCCc1ccc(C)cc1O` are “inactive”, “inactive” and 4.39%.
Regarding `C=C1C(CCl)(CCl)C2(Cl)C(Cl)C(Cl)C1(Cl)C2(Cl)Cl` (configuration not stated), the Potency in assay [1] was 28.2 µM (active) and 15.8 µM (active); in [3] it was 36.1 µM (active); in assay [12], 37.6 µM (active); in [13], 66.8 µM (active). Moreover, in assay [2], the Potency result was “inactive”. For the same molecule, in [4], the ratio activity, negative = inhibition was -26.3%. The activation is 0.534% in assay [7] and 1.11% in assay [14]. The max response in assay [11] is 19%.
For the molecule `Oc1ccc(Cl)c2c1CCC2`, the Potency result in assay [1] and in assay [2] was “inactive” each time. The ratio activity, negative = inhibition in [4] is -4.38%.
On to `NC(=O)Oc1ccc(Cc2ccccc2)cc1`, for which the Potency result in assay [1], in assay [2] and in [5] was “inactive” in each case. Moreover, in [4], the ratio activity, negative = inhibition was -0.76%.
On to `O=C(O)[C@H]1C(=CCO)O[C@H]2CC(=O)N12`, for which the Potency entry in [1], in [2] and in [5] was “inactive” in each case. In addition, the ratio activity, negative = inhibition in [4] was -34.7%.
Turning to `CC(C)OC(=O)Nc1ccc2nc(-c3cscn3)[nH]c2c1`, the Potency entry in assay [1] and in assay [3] was “inactive” throughout. Moreover, the Potency in assay [2] is 9.07 µM (active).
In the case of `CCCCCCCCCCCC(=O)N(CCO)CCO`, the Potency entry in assay [1], in assay [2] and in assay [3] was “inactive” each time.
For `CN(C)C(=O)CCSC(SCCC(=O)O)c1cccc(/C=C/c2ccc3ccc(Cl)cc3n2)c1` (configuration not stated), the Potency entry in assay [1] and in assay [3] was “inactive” each time. For the same molecule, in assay [2], the Potency is 2.87 µM (active). Moreover, the ratio activity, negative = inhibition in assay [4] is -0.229%.
On to `COc1ccc2c(c1)OC(C)(C)C(c1ccccc1)C2c1ccc(OCCN2CCCC2)cc1` (configuration not stated), for which the results for the Potency in assay [1] and in assay [5] were 10 µM (active) and 32.2 µM (active), respectively. Also, the Potency result in assay [2] is “inactive”. Further, the ratio activity, negative = inhibition in assay [4] is -10.8%.
`Cc1cc(C)c(NC(=O)C[C@H](CC(=O)O)c2cccc3ccccc23)c(C(=O)N2CCC3(CCCC3)CC2)c1`: the Potency entry in assay [1], in assay [2] and in [3] was “inactive” each time.
For the molecule `CCOC(C)OCC`, the Potency result in assay [1], in assay [2], in assay [5] and in [10] was “inactive” in each case. Moreover, the figures for the activation in assay [7] and in assay [14] were 0.0884% and -0.455%, respectively. In addition, the max response in [11] is -1.13%.
With `O=C(NNCNNC(=O)c1ccncc1)c1ccncc1`, the Potency entry in assay [1], in [2] and in assay [5] was “inactive” throughout. Moreover, the ratio activity, negative = inhibition in [4] is -2.76%.
Regarding `N[C@@H](Cc1cc(I)c(Oc2ccc(O)c(I)c2)c(I)c1)C(=O)O`, the Potency entry in assay [1], in assay [2] and in assay [5] was “inactive” each time. Besides, in assay [4], the ratio activity, negative = inhibition is -3.84%. For the same molecule, the activation in assay [6] is 5%. Further, the max response in assay [11] was -3.23%.
As to `CC(=O)Oc1cccc(C(=O)O)c1OC(C)=O`, the Potency result in [2] is “inactive”.
`CC/C=C\C/C=C\C/C=C\CCCCCCCC(=O)O`: in [12], the Potency was 42.2 µM (active). Further, the Potency result in [8], in assay [9] and in [10] was “inactive” in each case. For the same molecule, the activation in assay [14] is 0.211%. For the same molecule, the max response in assay [11] is 20%.
Take `C[C@H]1O[C@@H](O[C@H]2[C@@H](O)C[C@H](O[C@H]3[C@@H](O)C[C@H](O[C@H]4CC[C@@]5(C)[C@H](CC[C@@H]6[C@@H]5C[C@@H](O)[C@]5(C)[C@@H](C7=CC(=O)OC7)CC[C@]65O)C4)O[C@@H]3C)O[C@@H]2C)C[C@H](O)[C@@H]1O`: the activation in assay [7] was -3.56% and -2.4%; in assay [14], 2.26% and 1.31%. In addition, the Potency in [10] was 0.376 µM (active). Moreover, the max response in assay [11] was 3.82% and -3.75%.
In the case of `NCCN`, the Potency entry in assay [8], in [9] and in [10] was “inactive” throughout.
Take `CC(C)(C)CC(C)(C)c1ccc(OCCO)cc1`: the Potency result in assay [8] and in assay [10] was “inactive” throughout.
